Measurements reported in PubChem BioAssay (EPA / NIEHS).
Where “and” joins values, the source holds several entries; their conditions need not be identical. Identical values can stand only once. Inconclusive results are not listed. Some compounds were tested as several samples or in several runs, with calls that do not always agree. Calls of active or inactive are those of the source. How the source made its calls, unless noted: active means hit-call score of the fitted dose curve at least 0.9, where 1 is the maximum; inactive means score below 0.9.

Assays:
[1] = CCTE_Shafer_MEA_dev_bursting_electrodes_number: CCTE's Neural Network Formation Assay for Number of Bursting Electrodes, Shafer Lab (AID 2284043; active means hit-call score of the fitted dose curve at least 0.9, where 1 is the maximum;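 on AC50: potency is for loss of bursting electrodes relative to DMSO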)
Outline: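 Read-out is the per-well number of electrodes bursting at least once every 2 minutes, recorded on days 5, 7, 9 and 12 and collapsed by trapezoidal area under the curve. Cultures were primary rat cortical neurons on MEA plates, treated continuously from plating.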

[2] = CCTE_Shafer_MEA_dev_per_burst_interspike_interval: CCTE's Neural Network Formation Assay for Burst Interspike Interval, Shafer Lab (AID 2284044);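 further: mean spike spacing inside bursts as AUC over recordings on days 5 7 9 12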;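 on AC50: potency for a decrease of within-burst interspike interval below DMSO level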
Outline: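 Neurons from rat cortex plated onto PEI-coated MEA wells with laminin […] at 1.5 x 10^5 cells/well, then treated from day 0. Media and compound fully replaced on DIV 5 and 9. Extracellular spontaneous firing recorded four times; interspike interval per burst summarised as AUC.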

[3] = CCTE_Shafer_MEA_dev_burst_duration_mean: CCTE's Neural Network Formation Assay for Mean Burst Duration, Shafer Lab (AID 2284045);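 on AC50: curve fitted for loss meaning shorter burst duration than DMSO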
Outline: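 Read-out: average first-to-last-spike interval within single-electrode bursts, averaged over bursting electrodes per well, then summarised as area under the curve across days 5, 7, 9 and 12. Developing rat cortical networks were exposed from day 0.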

[4] = CCTE_Shafer_MEA_dev_inter_network_spike_interval_mean: CCTE's Neural Network Formation Assay for Mean Inter-network Spike Interval, Shafer Lab (AID 2284047);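 on AC50: potency for a decrease in mean inter-network spike interval below DMSO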
Outline: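 Rat cortical cultures, 1.5 x 10^5 cells/well on 48-well MEA plates; continuous exposure days 0–12, medium and compound refreshed DIV 5, 9. Mean time between consecutive network-spike peaks; AUC across DIV 5/7/9/12; DMSO baseline, negative fitting direction.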

[5] = CCTE_Shafer_MEA_dev_network_spike_number: CCTE's Neural Network Formation Assay for Number of Network Spikes, Shafer Lab (AID 2284048);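 further: synchronized bursts across electrodes counted on days 5 7 9 12 and integrated as AUC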;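 on AC50: fit as a loss of signal meaning fewer network spikes than DMSO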
Outline: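 Developing networks of primary rat cortical neurons are treated over 12 days starting at plating, with media and compound fully replaced on DIV 5 and 9. Network spike counts from four recording days are integrated as trapezoidal AUC.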

[6] = CCTE_Shafer_MEA_dev_network_spike_peak: CCTE's Neural Network Formation Assay for Mean Number of Electrodes in Network Spike, Shafer Lab (AID 2284049);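 on AC50: fitted for loss of signal meaning fewer electrodes in network spikes than DMSO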
Outline: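 Rat cortical primary culture, 1.5 x 10^5 cells/well, 48-well MEA (16 electrodes/well). Dosing day 0 through DIV 12, full media/compound exchange DIV 5, 9. AxIS adaptive spike detection; AUC over days 5/7/9/12; loss-of-signal vs DMSO.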

[7] = CCTE_Shafer_MEA_dev_spike_duration_mean: CCTE's Neural Network Formation Assay for Mean Spike Duration, Shafer Lab (AID 2284051);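 further: mean network spike duration pooled as area under curve over DIV 5 to 12 recordings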;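 on AC50: potency for a decrease in mean network spike duration versus DMSO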
Outline: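 Readout is the average length of network spikes, clustered firing across electrodes, summed over DIV 5, 7, 9 and 12 as area under the curve. Neurons from rat cortex developed networks on MEA plates under continuous 12-day exposure.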

[8] = CCTE_Shafer_MEA_dev_per_network_spike_spike_number_mean: CCTE's Neural Network Formation Assay for Mean Number of Spikes in a Network Spike, Shafer Lab (AID 2284053);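 on AC50: fitted as decrease in spikes per network spike relative to DMSO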
Outline: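 Continuous twelve-day exposure of developing rat cortical networks grown over 16 microelectrodes per well; spontaneous firing is captured at four time points, and the per-network-spike spike number is integrated over development by trapezoidal AUC.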

[9] = CCTE_Shafer_MEA_dev_per_network_spike_spike_percent: CCTE's Neural Network Formation Assay for Percent of Spikes in a Network Spike, Shafer Lab (AID 2284054)
Outline: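 Rat primary cortical cultures, 1.5 x 10^5 cells/well on MEA. Continuous compound exposure d0–12, medium/compound renewed DIV 5, 9. Network-spike spike % (0.05 s peak window), AUC over 4 recordings, DMSO baseline.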

[10] = system: DIO2 (gene 1734); assay: CCTE_GLTED_hDIO2: CCTE's human Deiodinase 2 (DIO2) Inhibition Assay, Great Lakes Toxicology and Ecology Division (GLTED) Lab (AID 2284050; active means hit-call score of the fitted dose curve at least 0.9, where 1 is the maximum)
Outline: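 hDIO2 enzyme + test chem, 3 h → free iodide from substrate; step 2: Sandell-Kolthoff (Ce IV reduction by As, iodide-catalysed), spectrophotometric read. Triplicate plates; DMSO = baseline.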

Measured: AC50

O=[N+]([O-])/N=C1\NCCN1Cc1ccc(Cl)nc1
inactive: [1] | [2] | [3] | [4] | [5] | [6] | [7] | [9]
active: [8] 15 µM

CC1(c2ccc(Oc3ccccc3)cc2)OC(=O)N(Nc2ccccc2)C1=O (stereo unspecified)
inactive: [3]
active: [1] 4.99 µM | [2] 7.68 µM | [4] 3.1 µM | [5] 3.39 µM | [6] 5.73 µM | [7] 3.17 µM | [8] 4.26 µM | [9] 2.47 µM

O=C(O)C(F)(F)C(F)(F)C(F)(F)C(F)(F)C(F)(F)C(F)(F)C(F)(F)F
inactive: [1] | [2] | [3] | [4] | [5] | [6] | [7] | [8] | [9]
active: [6] 13.9 µM

CNC(=O)CSP(=S)(OC)OC
inactive: [2] | [3] | [4] | [5] | [7] | [8]
active: [1] 66.4 µM and 21.9 µM | [6] 50 µM and 15 µM | [7] 50 µM | [8] 50 µM | [9] 50 µM and 15 µM

O=S(=O)(O)C(F)(F)C(F)(F)C(F)(F)C(F)(F)C(F)(F)C(F)(F)C(F)(F)C(F)(F)F
inactive: [1] | [2] | [3] | [4] | [5] | [6] | [7] | [8] | [9]
active: [1] 43.1 µM | [6] 50 µM | [10] 95 µM [middle of 4 runs] | [7] 50 µM | [8] 50 µM

COP(=O)(OC)OC=C(Cl)Cl
active: [1] 0.659 µM | [2] 10.1 µM | [5] 0.983 µM | [6] 2.87 µM | [7] 1.45 µM | [8] 1.94 µM | [9] 1.99 µM
inactive: [1] | [2] | [3] | [4] | [5] | [6] | [7] | [8]

N#Cc1c(Cl)c(Cl)c(Cl)c(C#N)c1Cl
active: [10] 5.63 µM

Oc1cc(Cl)ccc1Oc1ccc(Cl)cc1Cl
inactive: [3] | [4] | [5]
active: [1] 9.29 µM | [2] 16 µM | [6] 9.85 µM | [10] 84 µM | [7] 10 µM | [8] 9.32 µM | [9] 9.46 µM

CC[C@H](C)[C@H]1O[C@]2(C=C[C@@H]1C)C[C@@H]1C[C@@H](C/C=C(\C)[C@@H](O[C@H]3C[C@H](OC)[C@@H](O[C@H]4C[C@H](OC)[C@@H](O)[C@H](C)O4)[C@H](C)O3)[C@@H](C)/C=C/C=C3\CO[C@@H]4[C@H](O)C(C)=C[C@@H](C(=O)O1)[C@]34O)O2 (tested in a mixture with another compound)
inactive: [4] | [9]
active: [1] 3.82 nM and 1.05 nM | [2] 1.37 nM and 2.71 nM | [3] 1.34 nM and 0.41 nM | [5] 27.5 nM and 2.25 nM | [6] 16.4 nM and 2.37 nM | [7] 3.01 nM and 0.926 nM | [8] 6.69 nM and 2.06 nM | [9] 0.259 µM

O=C(O)COc1ccc(Cl)cc1Cl
active: [1] 30.9 µM | [6] 50 µM
inactive: [2] | [3] | [4] | [5] | [7] | [8] | [9]

Oc1ccc(Cl)cc1Cc1ccccc1
active: [10] 132 µM

CC(C)N(C(=O)COc1nnc(C(F)(F)F)s1)c1ccc(F)cc1
inactive: [1] | [2] | [3] | [4] | [5] | [6] | [7] | [8] | [9]
active: [1] 24.5 µM | [6] 23.3 µM | [7] 24.5 µM | [8] 15 µM | [9] 15 µM

CCC(C)(C)C(=O)OC1=C(c2ccc(Cl)cc2Cl)C(=O)OC12CCCCC2
inactive: [1] | [2] | [3] | [4] | [5] | [6] | [7] | [8] | [9]

CCC(C)(NC(=O)c1cc(Cl)c(C)c(Cl)c1)C(=O)CCl (stereo unspecified)
active: [10] 13.2 µM

CC1(C)C(C=C(Cl)Cl)C1C(=O)OC(C#N)c1ccc(F)c(Oc2ccccc2)c1 (stereo unspecified)
inactive: [2] | [4]
active: [1] 2.28 µM and 25.9 µM and 9.56 µM | [2] 10 µM | [3] 2.04 µM and 8.68 µM and 7.93 µM | [5] 235 nM and 10.6 µM and 6.32 µM | [6] 10 µM and 11.1 µM and 15 µM | [7] 5.46 µM and 10.2 µM and 8.39 µM | [8] 3.15 µM and 12.1 µM and 11.9 µM | [9] 1.72 µM and 13.6 µM and 4.24 µM

ClC1C(Cl)C(Cl)C(Cl)C(Cl)C1Cl (stereo unspecified)
inactive: [1] | [2] | [3] | [4] | [5] | [6] | [7] | [8] | [9]

O=S1OCC2C(CO1)C1(Cl)C(Cl)=C(Cl)C2(Cl)C1(Cl)Cl (stereo unspecified)
inactive: [2] | [3] | [4]
active: [1] 8.62 µM | [5] 5.95 µM | [6] 8.02 µM | [7] 8.4 µM | [8] 8.24 µM | [9] 4.76 µM

CCOCN(C(=O)CCl)c1c(C)cccc1CC
active: [10] 58.9 µM

COP(=S)(OC)Oc1ccc([N+](=O)[O-])cc1
inactive: [2] | [3] | [4] | [5] | [7] | [9]
active: [1] 15 µM | [6] 23.4 µM | [8] 24.6 µM
